CD11b adhes inh: inhibitors of CD11b/CD18 adhesion to fibrinogen, primary screen, K562 cells, luminescence; inhibition, % at 10 µM; ATPlite luminescence; Mn2+ added to activate the integrin; hit rate 0.54% among 93,000;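 active = primary inhibition of 50% or more at 10 µM, then 40% or more on retest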
Target sequence (P05107 whole entry, looked up, other chains not shown): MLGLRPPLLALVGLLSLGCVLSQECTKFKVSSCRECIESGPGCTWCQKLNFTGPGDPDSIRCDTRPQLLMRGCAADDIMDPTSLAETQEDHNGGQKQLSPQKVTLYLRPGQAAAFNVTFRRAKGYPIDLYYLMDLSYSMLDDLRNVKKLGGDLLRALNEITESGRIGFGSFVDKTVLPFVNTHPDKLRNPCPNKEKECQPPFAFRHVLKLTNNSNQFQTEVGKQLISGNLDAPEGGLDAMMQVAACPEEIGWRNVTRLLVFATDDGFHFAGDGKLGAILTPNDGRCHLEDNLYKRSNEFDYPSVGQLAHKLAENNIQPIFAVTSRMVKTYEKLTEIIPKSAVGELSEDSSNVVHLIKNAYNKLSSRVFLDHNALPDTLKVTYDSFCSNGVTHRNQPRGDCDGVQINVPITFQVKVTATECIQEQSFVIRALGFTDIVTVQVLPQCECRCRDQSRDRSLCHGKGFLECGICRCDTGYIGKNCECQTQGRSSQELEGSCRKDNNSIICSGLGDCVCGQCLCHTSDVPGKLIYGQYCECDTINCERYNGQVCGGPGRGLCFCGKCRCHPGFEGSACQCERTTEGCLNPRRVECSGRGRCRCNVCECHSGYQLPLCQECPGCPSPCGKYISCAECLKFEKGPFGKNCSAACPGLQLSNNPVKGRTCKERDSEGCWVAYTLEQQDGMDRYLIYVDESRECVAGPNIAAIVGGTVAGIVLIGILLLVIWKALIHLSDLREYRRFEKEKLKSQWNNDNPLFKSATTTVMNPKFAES
CD11b adhes enh: enhancers of CD11b/CD18 adhesion to fibrinogen, primary screen, K562 cells, luminescence | ATPlite luminescence | activation, % at 10 µM | hit rate 0.07% among 93,000;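 active = 10 µM primary screen giving 50% or more activity, confirmed by 40% or more on retest at that dose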
CYP2C9 inhib: blockers of cytochrome P450 2C9 activity – biochemical, luminescence, ADME assay, primary screen. P11712. CYP2C9 Supersomes, luciferin-H conversion. inhibition, % at 5 µM. hit rate 20% among 96,000;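 active = blocking of liver enzyme CYP2C9 beyond about 50% at 5 µM, limit read from the data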
CYP2C19 inhib: blockers of cytochrome P450 2C19 activity – biochemical, luminescence, ADME assay, primary screen; AID 778, 2007; CYP2C19 Supersomes, luciferin-H EGE luminescence, 30 min; inhibition, % at 5 µM; hit rate 21% among 96,000;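 active = CYP2C19 inhibition above a set limit at 5 µM in the primary screen, cut at about 50% in these data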;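 also: plate controls were negative control wells for no effect and 2.5 mM tranylcypromine positive control for full effect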
CYP2C19 activ: human CYP2C19 activators, primary screen, biochemical, luminescence; 96,000 tested, under 10 active; activation factor at 5 µM; recombinant CYP2C19, luciferin-H EGE luminescence; stronger effect = higher value; 0 = fully inhibited enzyme, 1 = untreated enzyme;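 active = activation factor of at least 2 at 5 µM in the primary screen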;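 also: 0 = wells with 2.5 mM tranylcypromine and 1 = vehicle-only wells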
CYP2C9 act: human CYP2C9 activators, primary screen, biochemical, luminescence; recombinant CYP2C9, luciferin-H conversion; stronger effect = higher value; factor 1 = untreated enzyme, 0 = blocked; activation factor at 5 µM; hit rate 1.4% among 96,000;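 active = activation factor of 2 or more for CYP2C9 at a 5 µM dose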;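 also: 0 = sulfaphenazole-blocked wells and 1 = vehicle-only wells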
* = called active by the depositor; x = no result given. This is a sample that favours compounds with a hit; in the whole collection about 28% have one here.

SMILES	CD11b adhes inh	CD11b adhes enh	CYP2C9 inhib	CYP2C19 inhib	CYP2C19 activ	CYP2C9 act
Cc1onc(-c2c(F)cccc2Cl)c1C(=O)Nc1nnc(-c2ccccc2)s1	29.5	-5.8	-14.7	-17.7	1.2	1.1
O=C(O)CCCNCc1ccccc1F	-19.1	-4.5	-7.3	-6.9	1.1	1.1
O=C1C(=O)N(Cc2cccnc2)C(c2ccccn2)/C1=C(/O)c1ccc(F)cc1 (centres undefined)	-10.7	-4.2	71.0*	-7.2	1.1	0.3
Cc1ccc(S(=O)(=O)N2CCN(C(=O)N3CCOCC3)C2C)cc1 (centres undefined)	-19.6	-5.1	-27.6	22.6	0.8	1.3
O=c1c2cccc3c2c(nn1-c1ccccc1)-c1ccccc1-3	-36.0	120.8	31.4	40.9	0.6	0.7
CCCCn1c2nc3ccccc3nc2c2c(=O)n(CCC(C)C)cnc21	-17.4	-4.9	13.4	13.8	0.9	0.9
CCOc1ccccc1C1C(C#N)=C(SCC(=O)OC)NC(=O)C1C(=O)OC (centres undefined)	-12.4	0.1	25.9	70.1*	0.3	0.7
O=C(Cn1c(C(F)(F)F)nc2ccccc21)c1ccccc1	0.2	-3.5	39.3	53.1*	0.5	0.6
CCc1ccc(/C=N/NC(=O)c2cc(-c3ccccc3OC)nc3ccccc23)s1	-2.3	-4.7	94.2*	66.3*	0.3	0.1
COc1cc(C(=O)NCC(C)C)c([N+](=O)[O-])cc1OC	-5.2	-5.5	-18.4	-19.0	1.2	1.2
CCOC(=O)N(C)OC(=O)Nc1ccc(Cl)c(Cl)c1	-5.9	-2.6	17.8	17.1	0.8	0.8
N#CC1=C(N)Oc2cc(O)ccc2C1c1ccccc1 (centres undefined)	-1.0	-3.6	77.1*	65.0*	0.3	0.2
O=C(Nc1cccc(F)c1)N1CCN(C/C=C/c2ccccc2)CC1	-1.0	-4.7	22.1	23.7	0.8	0.8
CC(C)CCNC(=O)NC(=O)CSc1nnc(-c2ccccc2F)n1N	-48.0	3.1	53.6*	44.4	0.6	0.5
O=C(Nc1ccc(F)c(F)c1)c1ccc2c(c1)OCO2	-8.7	-5.0	48.6	94.0*	0.1	0.5
Cc1cc(-c2ccccc2)nc(N(C)NC(=O)c2c(F)cccc2F)c1S(C)(=O)=O	-34.1	1.0	69.4*	50.7*	0.5	0.3
CSc1ccc(/C=N\NC(=O)CNc2ccc(C)cc2)cc1	x	x	29.9	39.2	0.6	0.7
COc1ccc(C(=O)NC(=S)NC(C)C)cc1Br	x	x	18.5	59.6*	0.4	0.8
COc1ccc(CCNC(=O)Cn2nnc(-c3cccs3)n2)cc1OC	-9.4	-0.9	55.7*	20.4	0.8	0.4
O=C(CSc1nccn1-c1cccc(Cl)c1)NC1CCCC1	14.1	-7.4	66.6*	83.5*	0.2	0.3
C=CCN(CC(=O)NCc1ccccc1)C(=O)c1csnn1	-4.7	-0.2	9.6	72.7*	0.3	0.9
CCOC(=O)CSC1=C(C#N)C(c2ccccc2OCC)C(C(=O)OCC)C(=O)N1 (centres undefined)	6.1	-1.4	84.5*	98.8*	0	0.2
N#Cc1cc(-c2ccccc2)cnc1Sc1ccccc1	x	x	78.2*	28.1	0.7	0.2
COc1ccc(-n2nnnc2SCC(=O)Nc2cccc(C)n2)cc1OC	-2.5	1.1	58.2*	26.0	0.7	0.4
Cc1occc1C(=O)NCc1ccc(C(=O)O)o1	12.1	-1.5	0.6	-3.3	1	1
CCc1ccc2[nH]c(=O)c(CN(Cc3ccco3)S(=O)(=O)c3ccc4c(c3)OCCO4)cc2c1	-3.9	-1.2	-10.3	-7.0	1.1	1.1
Cc1nn(-c2ccccc2)c2c1C1(C(=O)N3c4c(cccc41)C(C)CC3(C)C)C(C#N)=C(N)O2 (centres undefined)	9.0	5.1	97.1*	75.8*	0.2	0
Cn1c(SC2=CS(=O)(=O)c3ccccc32)nc2ccccc21	x	x	-8.0	9.7	0.9	1.1
